# Where “and” joins values, the source holds several entries; their conditions need not be identical. Identical values can stand only once. Records with an inconclusive call do not appear. Where a call stands in place of a potency, no number is given. Calls of active or inactive are those of the source. Unless noted, the call rests on the fitted dose curve; in most records, active means well fitted curve in the direction sought with a large enough effect; inconclusive means small, poorly fitted or top-dose-only effect, or another doubt; inactive means no such curve, though single readings can be large; an effect the other way counts as inactive or inconclusive.
# Assays:
# [1] = qHTS Assay for Identifying Gametocytocidal Compounds (AID 743244);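 further: actives lower the fluorescent signal which means gametocytes are killed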; conditions: P. falciparum 3D7 stage III-V gametocytes, alamarBlue, 72 h; max response: stronger effect = lower value
# Outline: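 Fluorescence at Ex 525/Em 598 nm, recorded 24 h after alamarBlue addition, reports residual metabolic activity of 3D7 gametocytes (stages III–V) following 72 h compound exposure at 37 °C, 5% CO2.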
# [2] = qHTS assay for cell viability of HEK293 cells (AID 743288); conditions: ATP luminescence (CellTiter-Glo), 18 h, stronger effect = lower value; further: nearly all actives have a fitted effect of over 50% in size
# Outline: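 ATP luminescence (CellTiter-Glo) reports metabolically competent cell number after parental HEK293 cells, 2,000/well, were treated with DMSO-dissolved compounds for 18 h at 37 C; reagent incubation 30 min, room temperature.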
# [3] = qHTS assay for cell viability of the p53RE-bla HCT-116 cell line (AID 743292); further: nearly all actives have a fitted effect of over 55% in size
# Outline: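 HCT-116 p53RE-bla cells seeded 4,000/well; 5 h at 37 C; compound (DMSO) added; 16 h at 37 C; CellTiter-Glo added, 30 min RT; luminescence read.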
# [4] = qHTS assay for measurement of the activity of small molecule inhibitors on Zika virus induced Caspase-3 activity in human iPSC derived neural progenitor cells (hNPCs) (AID 1224857); further: nearly all actives have a fitted effect of over 65% in size
# Outline: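 Zika virus (2 FFU/cell) infection of human iPSC-derived NPCs, 6 h, following 1 h compound preincubation. Read-out: Caspase-Glo 3/7 luminescence.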
# [5] = qHTS assay for measurement of the activity of small molecule inhibitors on Zika virus induced Caspase-3 activity in human astrocytoma cells (AID 1224859)
# Outline: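 Caspase activation in ZIKV-infected SNB-19 cells (2 FFU/cell, 6 h) measured by Caspase-Glo 3/7 luminescence after 30 min RT; compound pre-incubated 1 h; normalised to uninfected and infected controls.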
# [6] = qHTS assay to identify small molecule inhibitors of chordoma cells - UCH-1 (AID 1259355); further: nearly all actives have a fitted effect of over 55% in size
# Outline: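 800 cells/well, overnight attach; compounds pinned at 15 concs, then auranofin/camptothecin/doxorubicin/rubitecan/topotecan combo added; 48hr 37 C, 5% CO2; CellTiter-Glo, 30min RT, luminescence.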
# [7] = qHTS assay to identify small molecule inhibitors of chordoma cells - UCH-2 (AID 1259356)
# [8] = P-glycoprotein substrates identified in KB-8-5-11 adenocarcinoma cell line, qHTS therapeutic library screen (AID 1346987); further: nearly all actives have a fitted effect of over 65% in size; further: potency means the concentration at half of the fitted maximal effect
# Outline: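 Compounds are pinned in dose-response onto KB-8-5-11 cells (500 cells/well, colchicine-free medium) and left 72 h at 37 degree C. CellTiter-Glo luminescence then yields AC50 values.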
# [9] = qHTS profiling for inhibitors of Plasmodium falciparum (3D7) proliferation (AID 743322; call rule not given here;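 further: infected erythrocytes exposed to compound for 72 h before lysis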); conditions: P. falciparum 3D7 proliferation; at 28.7 µM (top of the series) unless noted
# Outline: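 Parasite DNA was quantified by SYBR Green I fluorescence (ex 485, em 535 nm) after overnight lysis in saponin/Triton buffer at room temperature. Cultures at 0.3% parasitemia and 2.5% hematocrit were first exposed to compound for 72 h at 37 C; signals were normalised to artemisinin (0.29 uM) and vehicle wells.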
# [10] = qHTS profiling for inhibitors of Plasmodium falciparum (DD2) proliferation (AID 743323; call rule not given here); conditions: lower = more inhibition; at 28.7 µM (top of the series) unless noted
# Outline: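 Parasite DNA quantified by SYBR Green fluorescence (ex 485, em 535 nm) after saponin/Triton lysis and overnight dark incubation. Cultures: 0.3% parasitemia, 2.5% hematocrit, 72 h, 37 C; data scaled between DMSO and 0.29 uM artemisinin.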
# [11] = qHTS profiling for inhibitors of Plasmodium falciparum (HB3) proliferation (AID 743324); conditions: Plasmodium falciparum HB3 blood-stage proliferation; at 28.7 µM (top of the series) unless noted
# Outline: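 SYBR Green fluorescence (485 ex/535 em) of lysed cultures, incubated overnight at room temperature in the dark, quantifies parasite DNA. Infected erythrocytes at 0.3% parasitemia and 2.5% hematocrit were exposed 72 h; values normalized to DMSO and 0.29 uM artemisinin controls.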
Structure (SMILES),max response [1],max response [2],outcome [3],Potency [4],outcome [5],Potency [6],Potency [7],Potency [8],remaining parasite growth % (stronger effect = lower value) [9],"activity, percent of control [10]","remaining proliferation (% of control), lower = more inhibition [11]","activity change, negative = inhibition [4]","activity change, negative = inhibition [5]"
CCCCC(CC)COC(=O)c1ccc(N(C)C)cc1 (stereo not drawn),3.36% (inactive),4.36% (inactive) and -3.29% (inactive),inactive,inactive,inactive,inactive,inactive,inactive,,,,,
O=S(=O)(O)c1ccc(O)cc1,19.1% (inactive),,,inactive,inactive,inactive,inactive,inactive,,,,,
c1ccc(CC2=NCCN2)cc1,-3.06% (inactive),,,inactive,inactive,inactive,inactive,inactive,,,,,
CC[N+](C)(CC)CCOC(=O)C(O)(c1ccccc1)C1CCCCC1 (stereo not drawn),-1.51% (inactive),,,inactive,inactive,inactive,inactive,inactive,,,,,
CCOc1cc(OCC)c(C(=O)CCC(=O)O)cc1OCC,11% (inactive),,,inactive,inactive,inactive,inactive,inactive,,,,,
Cn1c(=O)c2[nH]c(Br)nc2n(C)c1=O,-3.24% (inactive),,,inactive,inactive,inactive,inactive,inactive,,,,,
Cc1ccc(S(=O)(=O)NC(=O)NC2CCCC2)cc1,3.98% (inactive),,,inactive,inactive,inactive,inactive,inactive,,,,,
C#C[C@]1(O)CC[C@H]2[C@@H]3[C@H](C)CC4=C(CCC(=O)C4)[C@H]3CC[C@@]21C,-5.37% (inactive),,,inactive,inactive,inactive,inactive,,,,,,
CCOC(=O)C(C#N)=C(c1ccccc1)c1ccccc1,-6.54% (inactive),,,inactive,inactive,inactive,inactive,,,,,,
CCOc1ccc(NC(C)=O)cc1,18.5% (inactive),-2.1% (inactive) and -6.16% (inactive),inactive,inactive,inactive,inactive,inactive,inactive,,,,,
NC(=O)c1ccccc1O,-5.71% (inactive),-5% (inactive),inactive,inactive,inactive,inactive,inactive,inactive,,,,,
O=C1C(O)=C(O)C(=O)C(O)=C1O,-3.08% (inactive),,,inactive,inactive,inactive,inactive,inactive,,,,,
CC(=O)Nc1ccc(OCC(O)CNC(C)C)cc1 (stereo not drawn),-2.82% (inactive),,,inactive,inactive,inactive,inactive,inactive,,,,,
CC1(COc2ccc(CC3SC(=O)NC3=O)cc2)CCCCC1 (stereo not drawn),2.09% (inactive),-6.86% (inactive),,inactive,inactive,inactive,inactive,inactive,,,,,
CCCCCCCCCCCCCCCCO,19.3% (inactive),-3.2% (inactive),,inactive,inactive,inactive,inactive,inactive,,,,,
CC(CNC1CCCCC1)OC(=O)c1ccccc1 (stereo not drawn),10.4% (inactive),,,inactive,inactive,inactive,inactive,inactive,106% [at 9.63 µM],61.4% [at 9.63 µM],111% [at 9.63 µM],,
C=C[C@@]1(C)CC(=O)[C@]2(O)[C@@]3(C)[C@@H](O)CCC(C)(C)[C@@H]3[C@H](O)[C@H](OC(C)=O)[C@@]2(C)O1,-8.6% (inactive),-8.77% (inactive),inactive,inactive,inactive,inactive,inactive,inactive,,,,,
N=C(N)N1CCc2ccccc2C1,4.79% (inactive),,,,,inactive,inactive,inactive,,,,-12.7% [at 4.53 µM] (inactive),-0.144% [at 4.53 µM] (inactive)
Cc1c(-c2ccccc2)oc2c(C(=O)OCCN3CCCCC3)cccc2c1=O,3.61% (inactive),,,inactive,inactive,inactive,inactive,inactive,,,,,
C#C[C@]1(O)CC[C@H]2[C@@H]3CCC4=Cc5oncc5C[C@]4(C)[C@H]3CC[C@@]21C,-4.72% (inactive),-10.7% (inactive),inactive,inactive,inactive,inactive,inactive,4.61 µM (active),,,,,
CCCN(CCC)S(=O)(=O)c1ccc(C(=O)O)cc1,12.9% (inactive),7.44% (inactive) and -5.93% (inactive),inactive,inactive,inactive,inactive,inactive,inactive,,,,,
CCCCCCCCCCCCSCCOCCO,3.73% (inactive),,,inactive,inactive,inactive,inactive,inactive,,,,,
C[C@@H](O)[C@H]1C(=O)N2C(C(=O)O)=C(S[C@@H]3CN[C@H](CNS(N)(=O)=O)C3)[C@H](C)[C@H]12,13.8% (inactive),,,inactive,inactive,inactive,inactive,inactive,,,,,
